target: 10 kDa heat shock protein, mitochondrial (UniProt P61604); experiment: cross-link between two proteins; cross-linking mass spectrometry
Sequence (P61604 whole entry): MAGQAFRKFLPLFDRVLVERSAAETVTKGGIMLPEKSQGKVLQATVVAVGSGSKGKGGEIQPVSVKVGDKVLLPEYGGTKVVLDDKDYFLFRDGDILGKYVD

Cytochrome c, P99999, sequence (P99999 whole entry): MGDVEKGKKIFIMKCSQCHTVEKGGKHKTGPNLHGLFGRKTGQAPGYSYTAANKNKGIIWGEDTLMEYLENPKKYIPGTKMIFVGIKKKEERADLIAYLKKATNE
Mitochondrial import inner membrane translocase subunit TIM50, Q3ZCQ8, sequence (Q3ZCQ8 whole entry): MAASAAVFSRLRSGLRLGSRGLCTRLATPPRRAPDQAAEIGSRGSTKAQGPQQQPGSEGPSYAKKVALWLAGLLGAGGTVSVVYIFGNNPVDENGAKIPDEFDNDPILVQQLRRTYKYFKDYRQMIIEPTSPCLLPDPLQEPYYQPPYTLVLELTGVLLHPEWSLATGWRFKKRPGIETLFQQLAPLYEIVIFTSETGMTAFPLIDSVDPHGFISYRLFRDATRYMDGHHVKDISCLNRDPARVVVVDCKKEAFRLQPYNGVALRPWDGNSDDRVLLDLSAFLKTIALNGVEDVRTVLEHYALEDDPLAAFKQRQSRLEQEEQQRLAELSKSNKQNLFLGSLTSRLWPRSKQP

Listed as a hit, yes:
Stress-70 protein, mitochondrial, P38646
Aspartate aminotransferase, mitochondrial, P00505
ATP synthase F(1) complex subunit alpha, mitochondrial, P25705
NADPH:adrenodoxin oxidoreductase, mitochondrial, P22570

target: Malate dehydrogenase, mitochondrial (UniProt P40926); experiment: as above

Listed as a hit, yes:
ADP/ATP translocase 2, P05141
Stress-70 protein, mitochondrial, P38646
Aspartate aminotransferase, mitochondrial, P00505
Citrate synthase, mitochondrial, O75390
ATP synthase F(1) complex subunit alpha, mitochondrial, P25705
NADPH:adrenodoxin oxidoreductase, mitochondrial, P22570
Pyruvate dehydrogenase E1 component subunit alpha, somatic form, mitochondrial, P08559

target: Trifunctional enzyme subunit alpha, mitochondrial (UniProt P40939); experiment: as above
Sequence (P40939 whole entry): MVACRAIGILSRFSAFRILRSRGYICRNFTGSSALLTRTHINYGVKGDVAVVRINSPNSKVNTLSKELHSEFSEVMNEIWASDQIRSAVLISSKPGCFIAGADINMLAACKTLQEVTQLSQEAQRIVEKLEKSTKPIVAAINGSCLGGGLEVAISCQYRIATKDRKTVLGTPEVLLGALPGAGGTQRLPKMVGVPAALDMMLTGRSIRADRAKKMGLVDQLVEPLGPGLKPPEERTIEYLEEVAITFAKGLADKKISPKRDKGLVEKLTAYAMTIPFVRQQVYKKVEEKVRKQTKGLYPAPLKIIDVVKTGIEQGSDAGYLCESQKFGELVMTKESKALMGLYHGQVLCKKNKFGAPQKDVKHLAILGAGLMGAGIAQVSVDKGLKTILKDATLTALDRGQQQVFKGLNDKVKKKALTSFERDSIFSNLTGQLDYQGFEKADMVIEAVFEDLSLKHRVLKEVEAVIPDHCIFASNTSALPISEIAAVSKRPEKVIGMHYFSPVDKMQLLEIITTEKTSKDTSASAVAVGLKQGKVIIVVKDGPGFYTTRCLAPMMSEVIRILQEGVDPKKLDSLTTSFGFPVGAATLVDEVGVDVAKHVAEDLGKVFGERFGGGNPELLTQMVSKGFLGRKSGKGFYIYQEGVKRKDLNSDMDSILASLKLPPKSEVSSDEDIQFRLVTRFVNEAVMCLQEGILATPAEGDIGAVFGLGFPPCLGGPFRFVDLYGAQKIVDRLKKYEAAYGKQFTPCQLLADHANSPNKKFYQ

Listed as a hit, yes:
ADP/ATP translocase 2, P05141
ATP synthase F(0) complex subunit g, mitochondrial, O75964
ATP synthase F(1) complex subunit alpha, mitochondrial, P25705

target: Calnexin (UniProt P27824); experiment: cross-link between two proteins; affinity purification or IP with mass spectrometry; cross-linking mass spectrometry
Sequence (P27824 whole entry): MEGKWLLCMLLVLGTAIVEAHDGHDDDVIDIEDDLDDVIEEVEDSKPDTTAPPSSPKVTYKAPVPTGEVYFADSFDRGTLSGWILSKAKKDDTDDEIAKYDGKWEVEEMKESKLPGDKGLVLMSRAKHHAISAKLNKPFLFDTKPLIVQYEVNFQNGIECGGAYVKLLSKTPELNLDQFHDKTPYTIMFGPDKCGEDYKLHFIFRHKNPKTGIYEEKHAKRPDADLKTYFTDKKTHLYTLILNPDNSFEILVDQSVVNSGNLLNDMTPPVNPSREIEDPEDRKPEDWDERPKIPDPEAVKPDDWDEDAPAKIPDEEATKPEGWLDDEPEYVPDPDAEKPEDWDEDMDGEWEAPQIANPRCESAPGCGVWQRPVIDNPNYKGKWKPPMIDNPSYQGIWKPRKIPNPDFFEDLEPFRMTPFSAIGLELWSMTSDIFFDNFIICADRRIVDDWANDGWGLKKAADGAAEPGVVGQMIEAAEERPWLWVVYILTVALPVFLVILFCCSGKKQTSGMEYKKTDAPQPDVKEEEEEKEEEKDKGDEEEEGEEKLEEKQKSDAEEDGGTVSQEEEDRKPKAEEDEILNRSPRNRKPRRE

Listed as a hit, yes:
Dolichyl-diphosphooligosaccharide--protein glycosyltransferase subunit 2, P04844
Dolichol-phosphate mannosyltransferase subunit 1, O60762
Dolichyl-diphosphooligosaccharide--protein glycosyltransferase subunit 1, P04843

target: Cytochrome c oxidase assembly factor 7 (UniProt Q96BR5); experiment: as above

Listed as a hit, yes:
Cytochrome c oxidase copper chaperone, Q14061
Mitochondrial import inner membrane translocase subunit TIM50, Q3ZCQ8
Myristoylated alanine-rich C-kinase substrate, P29966
Dynamin-like GTPase OPA1, mitochondrial, O60313
Cytochrome c, P99999
Cytochrome c oxidase assembly factor 6 homolog, Q5JTJ3
Tetratricopeptide repeat protein 19, mitochondrial, Q6DKK2
Cytochrome c oxidase assembly factor SCO2, O43819
